Data taken from PubChem BioAssay (Tox21).
A number with no mark means an inactive call. Results filed as inconclusive are left out. Where a call stands in place of a potency, no number is given. Active and inactive are the calls of the source. Unless noted, calls follow the shape of the dose curve; as a rule, active = well fitted curve in the direction sought with a large enough effect in the repeat runs; inconclusive = weak or mixed curves; inactive = no such curve, though single readings can be large; an effect the other way counts as inactive or inconclusive.

Columns and labels:
[1] = molecular target: Acetylcholinesterase (Homo sapiens) (UniProt P22303); assay: Acetylcholinesterase (AChE) small molecule antagonists: enzyme-based qHTS assay (AID 1347397; calls by dose curve; also: nearly all actives have a fitted effect of over 55% in size); details: Potency: AChE enzyme activity inhibition
In short: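 Colorimetric DTNB readout of acetylthiocholine hydrolysis, 10 min at room temperature, after 30 min room-temperature exposure of 50 mU/mL recombinant human enzyme to compound; DMSO vehicle control.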

[2] = molecular target: Acetylcholinesterase (Homo sapiens) (UniProt P22303); assay: Acetylcholinesterase (AChE) small molecule antagonists: fluorescence cell-based qHTS assay (AID 1347398; calls by dose curve; also: nearly all actives have a fitted effect of over 50% in size); details: Potency: AChE activity
In short: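 Cellular AChE activity read as thiocholine from acetylthiocholine hydrolysis, detected by Thiolite Green fluorescence at 490/520 nm after 40 min at room temperature. Compounds were pre-incubated 30 min at 37 C on adherent SH-SY5Y cells.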

[3] = molecular target: Acetylcholinesterase (Homo sapiens) (UniProt P22303); assay: Acetylcholinesterase (AChE) small molecule antagonists: enzyme-based qHTS assay with human liver microsomes (AID 1347399; calls by dose curve; also: nearly all actives have a fitted effect of over 60% in size); details: Potency: qHTS inhibition
In short: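 Recombinant human AChE (50 mU/mL in the enzyme mix) and human liver microsomes (0.25 mg/mL final) were preincubated with compound and NADPH (0.25 mg/mL final) for 30 min at 37 C. Acetylthiocholine/DTNB was then added; thiocholine was read colorimetrically after 10 min at room temperature.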

[4] = molecular target: Cytochrome P450 2C19 (Homo sapiens) (UniProt P33261); assay: Cytochrome P450 Family 2 Subfamily C Member 19 (CYP2C19) small molecule antagonists: luciferase reporter qHTS assay (AID 1671197); also: nearly all actives have a fitted effect of over 65% in size; as to activity change, negative = inhibition: series mostly up to about 120 µM
In short: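 First, compounds are pinned into enzyme-substrate mix and held 10 min at room temperature. Second, NADPH regeneration solution is added and plates incubate 1 h at 37C. Third, detection reagent is added and luminescence read after 20 min.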

[5] = molecular target: Cytochrome P450 1A2 (Homo sapiens) (UniProt P05177); assay: Cytochrome P450 Family 1 Subfamily A Member 2 (CYP1A2) small molecule antagonists: luciferase reporter qHTS assay (AID 1671199); also: nearly all actives have a fitted effect of over 50% in size; as to activity change, negative = inhibition: series mostly up to about 120 µM
In short: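 Room-temperature CYP1A2 reaction with proluciferin substrate: compounds added from DMSO, 10 min preincubation, NADPH regeneration for 1 h. Luciferin detection reagent then added; luminescence recorded as RLU.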

[6] = molecular target: Voltage-gated inwardly rectifying potassium channel KCNH2 (Homo sapiens) (UniProt Q12809); assay: Human Ether-a-go-go-Related Gene (hERG) channel small molecule antagonists: fluorescence cell-based qHTS assay (AID 1671200); also: nearly all actives have a fitted effect of over 50% in size;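 as to activity change, negative = inhibition: hERG-expressing U2OS cells given a thallium stimulus after FluxOR II dye loading; series mostly up to about 77 µM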
In short: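 Read-out: thallium influx as a surrogate for potassium, tracked as fluorescence (480 nm ex/540 nm em) every second for 2 min after Stimulus Buffer addition in dye-loaded hERG-U2OS cells.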

[7] = molecular target: Cytochrome P450 3A4 (Homo sapiens) (UniProt P08684); assay: Cytochrome P450 Family 3 Subfamily A Member 4 (CYP3A4) small molecule antagonists: luciferase reporter qHTS assay (AID 1671201); also: nearly all actives have a fitted effect of over 50% in size; as to activity change, negative = inhibition: series mostly up to about 120 µM
In short: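 Luminescent readout (RLU) proportional to CYP3A4 activity, from luciferin generated off a proluciferin substrate. Enzyme–substrate mix plus compound 10 min at room temp, NADPH regeneration 1 h, detection reagent 20 min.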

[8] = molecular target: Cytochrome P450 2C9 (Homo sapiens) (UniProt P11712); assay: Cytochrome P450 Family 2 Subfamily C Member 9 (CYP2C9) small molecule antagonists: luciferase reporter qHTS assay (AID 1671198); also: nearly all actives have a fitted effect of over 50% in size; as to activity change, negative = inhibition: series mostly up to about 120 µM
In short: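 Enzyme-substrate mix preincubated with compound 10 min at room temperature; reaction started with NADPH regeneration solution, 1 h 37C. Luminescent luciferin product read after 20 min detection reagent.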
Potency is read from the fitted curve at half-maximal effect.

Chain of Voltage-gated inwardly rectifying potassium channel KCNH2 (Homo sapiens) (Q12809 whole entry, looked up): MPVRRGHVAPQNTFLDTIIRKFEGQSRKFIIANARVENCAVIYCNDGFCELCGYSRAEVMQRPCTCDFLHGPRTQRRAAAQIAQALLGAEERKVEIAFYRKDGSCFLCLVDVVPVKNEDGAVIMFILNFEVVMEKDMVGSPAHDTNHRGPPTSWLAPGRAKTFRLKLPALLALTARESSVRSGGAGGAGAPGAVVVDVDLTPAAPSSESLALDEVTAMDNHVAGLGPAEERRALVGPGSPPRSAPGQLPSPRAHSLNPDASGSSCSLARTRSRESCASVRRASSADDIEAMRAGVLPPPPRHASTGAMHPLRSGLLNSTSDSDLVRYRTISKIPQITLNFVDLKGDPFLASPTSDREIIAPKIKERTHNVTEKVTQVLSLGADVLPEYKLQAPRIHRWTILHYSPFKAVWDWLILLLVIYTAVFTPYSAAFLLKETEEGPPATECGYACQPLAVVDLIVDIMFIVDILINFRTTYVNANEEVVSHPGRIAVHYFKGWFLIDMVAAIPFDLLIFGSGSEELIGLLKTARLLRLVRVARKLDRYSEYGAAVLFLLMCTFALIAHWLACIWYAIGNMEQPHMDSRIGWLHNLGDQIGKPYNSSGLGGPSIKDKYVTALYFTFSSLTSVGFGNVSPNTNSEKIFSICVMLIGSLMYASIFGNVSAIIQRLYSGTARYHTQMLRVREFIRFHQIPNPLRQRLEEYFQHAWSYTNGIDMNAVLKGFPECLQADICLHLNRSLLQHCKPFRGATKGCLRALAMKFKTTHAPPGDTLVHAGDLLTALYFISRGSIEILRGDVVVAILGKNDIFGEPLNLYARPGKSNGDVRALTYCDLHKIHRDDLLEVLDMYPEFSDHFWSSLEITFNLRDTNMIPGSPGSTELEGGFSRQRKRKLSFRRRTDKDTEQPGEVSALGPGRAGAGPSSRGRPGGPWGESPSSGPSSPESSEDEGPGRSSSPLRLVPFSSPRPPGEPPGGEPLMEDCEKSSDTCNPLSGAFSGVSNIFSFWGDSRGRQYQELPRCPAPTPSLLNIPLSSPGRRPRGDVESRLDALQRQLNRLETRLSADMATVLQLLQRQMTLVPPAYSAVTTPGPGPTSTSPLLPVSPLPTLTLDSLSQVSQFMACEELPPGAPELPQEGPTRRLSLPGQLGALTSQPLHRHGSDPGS
Chain of Acetylcholinesterase (Homo sapiens) (P22303 whole entry, looked up): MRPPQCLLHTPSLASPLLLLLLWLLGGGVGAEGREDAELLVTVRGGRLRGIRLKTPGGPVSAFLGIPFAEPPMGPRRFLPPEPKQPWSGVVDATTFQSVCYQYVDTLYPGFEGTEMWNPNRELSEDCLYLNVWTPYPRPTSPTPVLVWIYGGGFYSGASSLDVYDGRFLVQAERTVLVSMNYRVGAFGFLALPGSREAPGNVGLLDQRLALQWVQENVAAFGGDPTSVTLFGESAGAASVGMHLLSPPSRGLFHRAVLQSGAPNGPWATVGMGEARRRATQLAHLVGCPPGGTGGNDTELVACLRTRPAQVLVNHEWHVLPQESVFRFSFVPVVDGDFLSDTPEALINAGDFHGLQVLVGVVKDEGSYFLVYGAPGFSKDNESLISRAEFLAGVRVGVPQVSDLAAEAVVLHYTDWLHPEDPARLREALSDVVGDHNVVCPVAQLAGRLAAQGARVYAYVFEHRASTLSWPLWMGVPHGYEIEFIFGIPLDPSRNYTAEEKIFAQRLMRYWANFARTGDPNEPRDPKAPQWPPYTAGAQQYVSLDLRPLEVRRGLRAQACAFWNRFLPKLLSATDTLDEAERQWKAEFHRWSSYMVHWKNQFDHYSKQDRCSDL
Chain of Cytochrome P450 1A2 (Homo sapiens) (P05177 whole entry, looked up): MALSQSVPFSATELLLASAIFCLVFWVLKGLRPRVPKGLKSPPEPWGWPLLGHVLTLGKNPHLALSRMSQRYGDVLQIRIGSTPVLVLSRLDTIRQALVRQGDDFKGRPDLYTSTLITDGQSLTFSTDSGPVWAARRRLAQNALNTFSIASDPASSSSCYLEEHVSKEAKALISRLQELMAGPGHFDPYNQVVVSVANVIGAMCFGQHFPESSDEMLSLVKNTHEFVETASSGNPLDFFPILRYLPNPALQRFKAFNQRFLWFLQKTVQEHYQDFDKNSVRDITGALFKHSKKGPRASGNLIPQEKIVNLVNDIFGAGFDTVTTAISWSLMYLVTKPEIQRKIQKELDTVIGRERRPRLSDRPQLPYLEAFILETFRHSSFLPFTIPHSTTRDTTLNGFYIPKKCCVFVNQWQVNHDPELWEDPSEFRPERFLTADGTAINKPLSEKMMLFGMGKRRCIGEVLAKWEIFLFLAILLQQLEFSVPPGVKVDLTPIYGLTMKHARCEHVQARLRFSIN
Chain of Cytochrome P450 3A4 (Homo sapiens) (P08684 whole entry, looked up): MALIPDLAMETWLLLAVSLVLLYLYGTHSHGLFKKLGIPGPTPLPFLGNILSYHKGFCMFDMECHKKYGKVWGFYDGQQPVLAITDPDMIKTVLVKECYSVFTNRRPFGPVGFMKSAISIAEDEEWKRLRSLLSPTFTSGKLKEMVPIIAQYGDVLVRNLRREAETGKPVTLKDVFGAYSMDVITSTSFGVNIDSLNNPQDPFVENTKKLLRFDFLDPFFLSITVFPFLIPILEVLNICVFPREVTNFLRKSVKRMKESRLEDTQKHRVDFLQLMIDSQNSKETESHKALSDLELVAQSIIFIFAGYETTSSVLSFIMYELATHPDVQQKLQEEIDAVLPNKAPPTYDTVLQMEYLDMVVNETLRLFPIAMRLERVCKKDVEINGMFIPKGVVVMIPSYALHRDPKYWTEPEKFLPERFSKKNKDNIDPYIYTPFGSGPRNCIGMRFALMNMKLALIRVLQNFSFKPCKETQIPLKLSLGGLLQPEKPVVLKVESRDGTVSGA
Chain of Cytochrome P450 2C19 (Homo sapiens) (P33261 whole entry, looked up): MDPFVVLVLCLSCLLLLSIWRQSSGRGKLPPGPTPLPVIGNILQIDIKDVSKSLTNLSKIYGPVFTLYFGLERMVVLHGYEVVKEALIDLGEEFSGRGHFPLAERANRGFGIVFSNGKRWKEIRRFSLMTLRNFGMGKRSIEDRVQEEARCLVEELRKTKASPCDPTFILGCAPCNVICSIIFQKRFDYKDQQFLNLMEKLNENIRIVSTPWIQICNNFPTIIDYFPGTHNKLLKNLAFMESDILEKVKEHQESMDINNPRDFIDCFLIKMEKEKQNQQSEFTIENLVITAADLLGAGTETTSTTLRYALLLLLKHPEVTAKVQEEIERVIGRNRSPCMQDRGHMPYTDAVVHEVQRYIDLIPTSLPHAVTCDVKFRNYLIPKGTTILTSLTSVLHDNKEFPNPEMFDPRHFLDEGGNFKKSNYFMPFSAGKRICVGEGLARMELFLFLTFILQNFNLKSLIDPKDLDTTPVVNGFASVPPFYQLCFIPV
Chain of Cytochrome P450 2C9 (Homo sapiens) (P11712 whole entry, looked up): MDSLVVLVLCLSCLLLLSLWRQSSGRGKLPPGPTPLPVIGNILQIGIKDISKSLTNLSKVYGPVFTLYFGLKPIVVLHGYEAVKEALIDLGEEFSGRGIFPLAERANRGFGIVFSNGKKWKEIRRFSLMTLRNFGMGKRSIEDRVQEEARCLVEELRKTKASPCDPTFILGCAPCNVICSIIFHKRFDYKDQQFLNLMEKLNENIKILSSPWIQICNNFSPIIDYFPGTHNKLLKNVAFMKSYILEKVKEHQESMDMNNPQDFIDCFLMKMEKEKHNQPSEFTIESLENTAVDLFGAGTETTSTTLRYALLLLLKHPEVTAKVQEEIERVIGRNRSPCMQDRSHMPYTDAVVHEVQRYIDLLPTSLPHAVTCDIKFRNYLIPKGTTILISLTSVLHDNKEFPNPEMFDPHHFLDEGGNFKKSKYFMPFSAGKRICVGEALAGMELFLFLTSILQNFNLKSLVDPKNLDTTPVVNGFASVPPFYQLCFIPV

Nc1cnn(-c2ccccc2)c(=O)c1Cl
Potency [1]: inactive
Potency [2]: inactive
Potency [3]: inactive
Potency [4]: inactive
Potency [5]: inactive
Potency [6]: inactive
Potency [7]: inactive

COP(=S)(OC)Oc1c(Cl)cc(C)cc1Cl
Potency [1]: inactive
Potency [2]: inactive
Potency [3]: inactive
Potency [4]: 7.1 µM (active)
Potency [5]: 8.94 µM (active)
Potency [6]: inactive
Potency [7]: 5.03 µM (active)

CC(=O)CC(c1ccc(Cl)cc1)c1c(O)c2ccccc2oc1=O (stereo unspecified)
Potency [1]: inactive
Potency [2]: inactive
Potency [3]: inactive
Potency [4]: inactive
Potency [5]: inactive
Potency [6]: inactive
Potency [7]: inactive

Cc1ccccc1CO[C@@H]1C[C@@]2(C(C)C)CC[C@]1(C)O2
Potency [1]: inactive
Potency [2]: inactive
Potency [3]: inactive
Potency [4]: 5.64 µM (active)
Potency [8]: 22.4 µM (active)
Potency [5]: 20 µM (active)
Potency [6]: inactive
Potency [7]: 3.99 µM (active)

O=C1c2ccccc2C(=O)c2ccccc21
activity change, negative = inhibition [1]: -0.378% [at 23.6 µM]
activity change, negative = inhibition [2]: 3.86% [at 23.8 µM]
activity change, negative = inhibition [3]: -1.34% [at 23.6 µM]
activity change, negative = inhibition [4]: 10.7% [at 23.6 µM]
activity change, negative = inhibition [8]: 2.12% [at 23.6 µM]
Potency [5]: 0.177 µM (active)
activity change, negative = inhibition [6]: 3.3% [at 15.8 µM]
activity change, negative = inhibition [7]: 15.9% [at 23.6 µM]

CC1CN1P(=O)(N1CC1C)N1CC1C (stereo unspecified)
Potency [1]: inactive
Potency [2]: inactive
Potency [3]: inactive
Potency [4]: inactive
Potency [8]: inactive
Potency [5]: inactive
Potency [6]: inactive
Potency [7]: inactive

CCC(=O)C(CCN(C)C)(c1ccccc1)c1ccccc1
Potency [1]: inactive
Potency [2]: inactive
Potency [3]: inactive
Potency [4]: 11 µM (active)
Potency [5]: inactive

CNC(=O)Oc1ccccc1C1OCCO1
Potency [1]: inactive
Potency [2]: inactive
Potency [3]: inactive
Potency [4]: inactive
Potency [5]: 25.1 µM (active)
Potency [6]: inactive
Potency [7]: inactive

CC(=O)C(Cl)Cl
Potency [1]: inactive
Potency [2]: inactive
Potency [3]: inactive
Potency [4]: inactive
Potency [8]: inactive
Potency [5]: inactive
Potency [6]: inactive
Potency [7]: inactive

COc1cc(C[C@@H](C)N)c(OC)cc1C
Potency [1]: inactive
Potency [2]: inactive
Potency [3]: inactive
Potency [4]: inactive
Potency [8]: inactive
Potency [6]: inactive
Potency [7]: inactive

CCS(=O)(=O)C(C)(C)S(=O)(=O)CC
Potency [1]: inactive
Potency [2]: inactive
Potency [3]: inactive
Potency [4]: inactive
Potency [8]: inactive
Potency [5]: inactive
Potency [6]: inactive
Potency [7]: inactive

CC(=O)CCc1ccc2c(c1)OCO2
Potency [1]: inactive
Potency [2]: inactive
Potency [3]: inactive
Potency [4]: 35.6 µM (active)
Potency [8]: 31.7 µM (active)
Potency [5]: 0.633 µM (active)
Potency [6]: inactive
Potency [7]: 22.4 µM (active)

CCCSP(=S)(OCC)Oc1ccc(Cl)cc1Cl (stereo unspecified)
Potency [1]: inactive
Potency [2]: inactive
Potency [3]: inactive
Potency [4]: 2.24 µM (active)
Potency [5]: 11.2 µM (active)
Potency [6]: inactive
Potency [7]: 2.83 µM (active)

O=C(O)c1cccc(Cl)c1
Potency [1]: inactive
Potency [2]: inactive
Potency [3]: inactive
Potency [4]: inactive
Potency [5]: 40 µM (active)
Potency [6]: inactive
Potency [7]: inactive

NC1=NC(=O)C(c2ccccc2)O1 (stereo unspecified)
Potency [1]: inactive
Potency [2]: inactive
Potency [3]: inactive
Potency [4]: inactive
Potency [8]: inactive
Potency [5]: inactive
Potency [6]: inactive
Potency [7]: inactive

CCS(=O)(=O)CCSP(=O)(OC)OC
Potency [1]: inactive
Potency [2]: inactive
Potency [3]: inactive
Potency [4]: inactive
Potency [8]: inactive
Potency [6]: inactive
Potency [7]: inactive

COP(=S)(OC)Oc1ccc(S(N)(=O)=O)cc1
Potency [1]: inactive
Potency [2]: inactive
Potency [3]: inactive
Potency [4]: 1.38 µM (active)
Potency [8]: 3.47 µM (active)
Potency [6]: inactive

CC(C)CP(=S)(S)CC(C)C
Potency [1]: inactive
Potency [2]: inactive
Potency [3]: inactive
Potency [4]: 56.4 µM (active)
Potency [8]: 31.7 µM (active)
Potency [6]: inactive
Potency [7]: 35.6 µM (active)

COC(=O)C1=CCCN(C)C1
Potency [1]: inactive
Potency [2]: inactive
Potency [3]: inactive
Potency [4]: inactive
Potency [8]: inactive
Potency [5]: inactive
Potency [6]: inactive
Potency [7]: inactive

CN(C)CCc1ccc(O)cc1
Potency [1]: inactive
Potency [2]: inactive
Potency [3]: inactive
Potency [4]: inactive
Potency [8]: inactive
Potency [6]: inactive
Potency [7]: inactive

CCCSP(=O)(OCC)Oc1ccc(Br)cc1Cl (stereo unspecified)
Potency [1]: 3.87 µM (active)
Potency [2]: 0.866 µM (active)
Potency [3]: 2.74 µM (active)
Potency [4]: 3.45 µM (active)
Potency [8]: 10.9 µM (active)
Potency [5]: 4.34 µM (active)
Potency [7]: inactive

C1CCC(C2CCCCC2)CC1
Potency [1]: inactive
Potency [2]: inactive
Potency [3]: inactive
Potency [4]: inactive
Potency [8]: inactive
Potency [6]: inactive
Potency [7]: inactive

O=C1CN=C(c2ccccc2)c2cc([N+](=O)[O-])ccc2N1
Potency [1]: inactive
Potency [2]: inactive
Potency [3]: inactive
Potency [4]: inactive
Potency [5]: inactive
Potency [6]: inactive
Potency [7]: inactive

OC(c1ccc(F)cc1)(c1cncnc1)c1ccccc1Cl (stereo unspecified)
Potency [1]: inactive
Potency [2]: inactive
Potency [3]: inactive
Potency [4]: 3.99 µM (active)
Potency [8]: 20 µM (active)
Potency [6]: inactive
Potency [7]: 0.356 µM (active)

CCCCOC(=O)[C@@H](C)Oc1ccc(Oc2ccc(C#N)cc2F)cc1
Potency [1]: inactive
Potency [2]: inactive
Potency [3]: inactive
Potency [4]: 19.9 µM (active)
Potency [5]: 31.5 µM (active)
Potency [6]: 4.34 µM (active)
Potency [7]: inactive

Cc1cc(C)c(C(=O)P(=O)(C(=O)c2c(C)cc(C)cc2C)c2ccccc2)c(C)c1
Potency [1]: inactive
Potency [2]: inactive
Potency [3]: inactive
Potency [4]: 35.6 µM (active)
Potency [8]: 35.6 µM (active)
Potency [6]: inactive
Potency [7]: 25.2 µM (active)

CCOC(=O)NC(=S)Nc1ccccc1NC(=S)NC(=O)OCC
Potency [1]: inactive
Potency [2]: inactive
Potency [3]: inactive
Potency [4]: 5.03 µM (active)
Potency [5]: 31.7 µM (active)
Potency [6]: inactive
Potency [7]: 25.2 µM (active)

OCCBr
Potency [1]: inactive
Potency [2]: inactive
Potency [3]: inactive
Potency [4]: inactive
Potency [8]: inactive
Potency [6]: inactive
Potency [7]: inactive
